Calls of active or inactive are those of the source. The calls were made as follows: active = hit-call score of the fitted dose curve at least 0.9, where 1 is the maximum; inactive = score below 0.9.
What was measured:
[1] = ATG_CRE_CIS: Attagene CIS-FACTORIAL HepG2 Assay for human cAMP Responsive Element (CRE) binding protein 3 (AID 2282926); conditions: HepG2 CRE cis-reporter, Attagene multiplexed mRNA; actives raise or lower the signal
In short: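 HepG2 cells transiently transfected with a multiplexed reporter library (CRE-driven unit among them) were dosed for 24 h. Reporter mRNA was quantified by RT-PCR, fluorescent labelling, HpaI digestion and capillary electrophoresis, with bidirectional fitting against DMSO baseline.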

[2] = biological target: CCAAT/enhancer-binding protein beta (Homo sapiens) (UniProt P17676); assay: ATG_C_EBP_CIS: Attagene CIS-FACTORIAL HepG2 Assay for human CCAAT/Enhancer Binding Protein (C/EBP) beta (AID 2282927); conditions: HepG2 Attagene cis-factorial transcription factor reporter; actives raise or lower the signal
CCAAT/enhancer-binding protein beta (Homo sapiens), sequence (P17676 whole entry, looked up): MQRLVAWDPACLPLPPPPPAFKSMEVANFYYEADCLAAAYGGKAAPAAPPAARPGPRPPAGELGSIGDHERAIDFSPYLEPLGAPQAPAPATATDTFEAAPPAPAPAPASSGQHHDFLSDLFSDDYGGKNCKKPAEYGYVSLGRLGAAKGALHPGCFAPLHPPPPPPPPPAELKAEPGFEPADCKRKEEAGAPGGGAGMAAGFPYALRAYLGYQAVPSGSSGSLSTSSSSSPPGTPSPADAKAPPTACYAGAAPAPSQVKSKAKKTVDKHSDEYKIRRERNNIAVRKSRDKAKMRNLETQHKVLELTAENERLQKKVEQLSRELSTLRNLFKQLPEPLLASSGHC
In short: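 HepG2, transient MRTU transfection, 24 h treatment. RT-PCR plus CE fluorescence; DMSO negative control, bidirectional fit.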

[3] = ATG_CMV_CIS: Attagene CIS-FACTORIAL HepG2 Assay for human CMV (Internal Marker) (AID 2282928); conditions: HepG2 CMV promoter reporter, transcription factor profiling; actives raise or lower the signal;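 also: endpoint acts as a background internal control marker rather than a target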
In short: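 HepG2 cells transiently transfected with multiple cis-regulated reporter units; 24 h compound exposure. Reporter mRNA quantified by RT-PCR, 6-FAM primer-extension labeling, HpaI digestion and capillary electrophoresis; bidirectional fitting against DMSO baseline.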

[4] = ATG_DR4_LXR_CIS: Attagene CIS-FACTORIAL HepG2 Assay for human Liver X Receptor (LXR), DR4 submotif (AID 2282929); conditions: HepG2 Attagene DR4 cis-reporter, mRNA transcription; actives raise or lower the signal
In short: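 HepG2 cells transiently transfected with cis-promoter-driven multiplexed reporter units (DR4 element) were dosed for 24 h. Reporter mRNA was quantified by RT-PCR, fluorescent primer extension, HpaI digestion and capillary electrophoresis; bidirectional fitting versus DMSO baseline.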

[5] = biological target: Aryl hydrocarbon receptor (Homo sapiens) (UniProt P35869); assay: ATG_Ahr_CIS: Attagene CIS-FACTORIAL HepG2 Assay for human Aryl Hydrocarbon Receptor (Ahr) (AID 2282930); conditions: HepG2 AhR cis-factorial reporter transcription; actives raise or lower the signal
Aryl hydrocarbon receptor (Homo sapiens), sequence (P35869 whole entry, looked up): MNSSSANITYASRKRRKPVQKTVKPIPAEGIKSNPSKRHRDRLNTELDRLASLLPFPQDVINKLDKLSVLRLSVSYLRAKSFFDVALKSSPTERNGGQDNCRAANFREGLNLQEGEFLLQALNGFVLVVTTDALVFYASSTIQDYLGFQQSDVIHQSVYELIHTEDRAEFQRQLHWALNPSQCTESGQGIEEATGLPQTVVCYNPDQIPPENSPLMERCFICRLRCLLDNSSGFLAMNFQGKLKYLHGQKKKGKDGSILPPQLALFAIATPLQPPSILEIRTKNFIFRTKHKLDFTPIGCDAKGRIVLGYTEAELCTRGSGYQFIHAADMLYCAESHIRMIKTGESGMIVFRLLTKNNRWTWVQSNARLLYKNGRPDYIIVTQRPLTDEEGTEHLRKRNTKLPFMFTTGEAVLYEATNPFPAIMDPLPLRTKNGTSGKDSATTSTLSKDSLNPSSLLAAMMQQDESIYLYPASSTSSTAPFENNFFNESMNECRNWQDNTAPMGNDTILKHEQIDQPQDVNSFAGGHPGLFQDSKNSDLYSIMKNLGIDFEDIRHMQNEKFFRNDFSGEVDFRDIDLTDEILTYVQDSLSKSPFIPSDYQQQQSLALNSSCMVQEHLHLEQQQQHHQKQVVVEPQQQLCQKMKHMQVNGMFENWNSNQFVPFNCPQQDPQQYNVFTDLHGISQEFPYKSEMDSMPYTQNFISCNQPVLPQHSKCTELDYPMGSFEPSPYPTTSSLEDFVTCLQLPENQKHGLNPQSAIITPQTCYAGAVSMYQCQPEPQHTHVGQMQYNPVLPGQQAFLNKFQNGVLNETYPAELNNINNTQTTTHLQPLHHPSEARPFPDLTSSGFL
In short: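 Endogenous factor activity is tracked through cis-promoter reporter units transfected into HepG2 cells. Transcript levels at 24 h are read by fluorescent RT-PCR and capillary electrophoresis, with activity in either direction scored relative to DMSO.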

[6] = ATG_AP_1_CIS: Attagene CIS-FACTORIAL HepG2 Assay for human Activator Protein 1 (AP-1) (AID 2282931); conditions: HepG2 Attagene cis-factorial AP-1 reporter mRNA; actives raise or lower the signal
In short: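 HepG2 cells transiently transfected with cis-element-driven multiplex reporter units; 24 h compound exposure. Reporter mRNA quantified by RT-PCR, FAM-labelled fragments resolved by capillary electrophoresis; bidirectional fit versus DMSO baseline.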

[7] = ATG_AP_2_CIS: Attagene CIS-FACTORIAL HepG2 Assay for human Activator Protein 2 (AP-2) (AID 2282932); conditions: HepG2 AP-2 cis-reporter, Attagene transcription factor profiling; actives raise or lower the signal
In short: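 Multiplexed mRNA reporter assay in HepG2: cis-regulated units report endogenous factor activity after 24 h treatment. Fluorescence from capillary electrophoresis of RT-PCR products gives the signal, with DMSO as baseline.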

[8] = ATG_BRE_CIS: Attagene CIS-FACTORIAL HepG2 Assay for human Bone Morphogenetic Protein (BMP) Response Element (BRE) (AID 2282933); conditions: HepG2 BMP response element reporter, Attagene transcription factor profiling; actives raise or lower the signal
In short: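 Endogenous transcription factor activity at a BMP response element was monitored in transfected HepG2 cells 24 h after dosing. Fluorescent RT-PCR products were resolved by capillary electrophoresis, and activity was fitted in both directions versus DMSO.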

[9] = biological target: Retinoic acid receptor alpha (Homo sapiens) (UniProt P10276); assay: ATG_DR5_RAR_CIS: Attagene CIS-FACTORIAL HepG2 Assay for human Retinoic Acid Receptor Alpha (RARE), DR5 submotif (AID 2282934); conditions: HepG2 Attagene cis-factorial RARE DR5 reporter, mRNA; actives raise or lower the signal
Retinoic acid receptor alpha (Homo sapiens), sequence (P10276 whole entry, looked up): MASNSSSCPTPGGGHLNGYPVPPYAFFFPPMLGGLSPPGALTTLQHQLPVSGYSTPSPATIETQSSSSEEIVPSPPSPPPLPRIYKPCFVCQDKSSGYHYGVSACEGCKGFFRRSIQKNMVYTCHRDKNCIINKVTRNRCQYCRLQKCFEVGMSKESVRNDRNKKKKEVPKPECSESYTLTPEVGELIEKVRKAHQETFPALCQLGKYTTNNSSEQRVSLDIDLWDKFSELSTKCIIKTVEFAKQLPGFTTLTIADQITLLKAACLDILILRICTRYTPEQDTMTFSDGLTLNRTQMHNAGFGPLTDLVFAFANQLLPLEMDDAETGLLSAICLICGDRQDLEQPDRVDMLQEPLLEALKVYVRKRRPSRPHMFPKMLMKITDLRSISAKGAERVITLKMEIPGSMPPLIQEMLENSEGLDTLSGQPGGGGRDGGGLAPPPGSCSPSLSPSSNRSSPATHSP
In short: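 After 24 h of chemical exposure, transiently transfected HepG2 cells were lysed for total RNA; the DR5-regulated reporter transcript was quantified via RT-PCR and capillary electrophoresis, with activity fitted bidirectionally against DMSO.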

[10] = biological target: Transcription factor E2F1 (Homo sapiens) (UniProt Q01094); assay: ATG_E2F_CIS: Attagene CIS-FACTORIAL HepG2 Assay for human E2F Transcription Factor 1 (AID 2282935); conditions: HepG2 Attagene cis-reporter, E2F reporter RNA transcripts; actives raise or lower the signal
Transcription factor E2F1 (Homo sapiens), sequence (Q01094 whole entry, looked up): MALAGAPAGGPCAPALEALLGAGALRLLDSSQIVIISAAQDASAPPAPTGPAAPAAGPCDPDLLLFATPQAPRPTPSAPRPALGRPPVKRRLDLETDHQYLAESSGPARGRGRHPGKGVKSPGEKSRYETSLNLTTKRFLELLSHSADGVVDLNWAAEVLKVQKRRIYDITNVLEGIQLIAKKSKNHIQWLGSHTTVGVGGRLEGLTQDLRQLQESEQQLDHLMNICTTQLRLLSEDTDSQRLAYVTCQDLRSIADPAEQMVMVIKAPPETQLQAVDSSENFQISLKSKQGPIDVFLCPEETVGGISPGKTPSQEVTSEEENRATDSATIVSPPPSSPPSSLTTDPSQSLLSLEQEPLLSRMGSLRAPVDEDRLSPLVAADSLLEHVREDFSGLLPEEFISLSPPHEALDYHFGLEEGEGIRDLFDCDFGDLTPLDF
In short: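 Measures reporter transcript levels via RT-PCR with capillary electrophoresis detection in HepG2 cells harboring cis-regulated reporter units; 24 h post-dose; bidirectional curve fitting with DMSO as baseline.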

[11] = ATG_E_Box_CIS: Attagene CIS-FACTORIAL HepG2 Assay for human Enhancer Box (E-box) (AID 2282936); conditions: HepG2 E-box cis-reporter transcription, actives raise or lower the signal
In short: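 First, HepG2 cells receive multiple cis-regulated reporter constructs by transient transfection. Next, chemicals are applied for 24 h. Finally, reporter mRNA is quantified via RT-PCR and capillary electrophoresis, with DMSO as baseline.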

[12] = ATG_M_61_CIS: Attagene CIS-FACTORIAL HepG2 Assay for M61 Transcription Factor (Internal Marker) (AID 2282937); conditions: HepG2 Attagene CIS-FACTORIAL M61 internal marker reporter; actives raise or lower the signal
In short: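 HepG2 cells transiently transfected with cis-element-driven multiple reporter transcription units, dosed for 24 h. Reporter mRNA measured by RT-PCR, 6-FAM primer-extension labelling, HpaI digestion and capillary electrophoresis; bidirectional fit versus DMSO baseline.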

[13] = ATG_EGR_CIS: Attagene CIS-FACTORIAL HepG2 Assay for human Early Growth Response 1 (EGR1) (AID 2282938); conditions: HepG2 Attagene CIS-FACTORIAL EGR reporter mRNA; actives raise or lower the signal
In short: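 HepG2 cells transiently transfected with cis-promoter-driven multiplexed reporter transcription units; reporter mRNA measured 24 h after compound dosing by RT-PCR, 6-FAM primer extension, HpaI digestion and capillary electrophoresis. Bidirectional fit versus DMSO baseline.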

[14] = ATG_M_19_CIS: Attagene CIS-FACTORIAL HepG2 Assay for M19 Transcription Factor (Internal Marker) (AID 2282939); conditions: HepG2 Attagene CIS-FACTORIAL M19 internal marker reporter; actives raise or lower the signal
In short: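 Background-control endpoint from a multiplexed HepG2 reporter panel. Cells carrying cis-regulated reporter constructs are treated 24 h, then reporter transcripts are amplified, fluorescently labelled and sized by capillary electrophoresis. DMSO defines baseline.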

[15] = ATG_ERE_CIS: Attagene CIS-FACTORIAL HepG2 Assay for Estrogen Response Element (ERE) (AID 2282940); conditions: HepG2 ERE cis-reporter, Attagene RNA transcript; actives raise or lower the signal
In short: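 Cells used were human hepatoma HepG2, transfected with multiple reporter transcription units under cis-regulatory promoters. Reporter mRNA, read 24 h post-dosing via fluorescent RT-PCR products on capillary electrophoresis, was fitted bidirectionally relative to DMSO.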

[16] = ATG_Ets_CIS: Attagene CIS-FACTORIAL HepG2 Assay for human Erythroblast Transformation Specific (ETS) (AID 2282941); conditions: HepG2 ETS cis-reporter transcription, actives raise or lower the signal
In short: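 HepG2 cells transiently transfected with cis-promoter reporter transcription units were dosed for 24 h; reporter mRNA was measured by RT-PCR, 6-FAM primer extension, HpaI digestion and capillary electrophoresis, with bidirectional fitting against DMSO baseline.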

[17] = biological target: Hepatocyte nuclear factor 3-beta (Homo sapiens) (UniProt Q9Y261); assay: ATG_FoxA2_CIS: Attagene CIS-FACTORIAL HepG2 Assay for human Forkhead box A2 (FOXA2) (AID 2282942); conditions: HepG2 cis-reporter transcription factor activity, 24 h; actives raise or lower the signal
Hepatocyte nuclear factor 3-beta (Homo sapiens), sequence (Q9Y261 whole entry, looked up): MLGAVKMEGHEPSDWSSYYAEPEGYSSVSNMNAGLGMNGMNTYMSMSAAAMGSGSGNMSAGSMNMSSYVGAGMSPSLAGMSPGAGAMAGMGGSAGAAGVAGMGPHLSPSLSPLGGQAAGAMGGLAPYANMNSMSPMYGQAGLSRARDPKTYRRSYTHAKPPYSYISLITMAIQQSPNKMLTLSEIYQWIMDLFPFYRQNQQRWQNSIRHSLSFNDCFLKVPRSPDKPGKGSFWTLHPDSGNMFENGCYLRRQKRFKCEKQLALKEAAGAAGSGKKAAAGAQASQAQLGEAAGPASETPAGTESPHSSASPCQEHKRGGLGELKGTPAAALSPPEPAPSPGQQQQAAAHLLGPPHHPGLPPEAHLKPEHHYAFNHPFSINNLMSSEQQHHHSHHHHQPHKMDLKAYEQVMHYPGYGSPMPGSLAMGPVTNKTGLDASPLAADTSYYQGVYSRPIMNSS
In short: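 HepG2 cells transiently transfected with multiple cis-regulated reporter transcription units, dosed for 24 h. Reporter mRNA measured by RT-PCR, 6-FAM labelling, HpaI digestion and capillary electrophoresis; bidirectional fitting against DMSO baseline.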

[18] = ATG_FoxO_CIS: Attagene CIS-FACTORIAL HepG2 Assay for human Forkhead box O (FoxO) (AID 2282943); conditions: HepG2 Attagene cis-reporter, FoxO element, mRNA; actives raise or lower the signal
In short: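 Transfected HepG2 reporter cells exposed to test chemical for 24 h; reporter RNA measured by reverse transcription, PCR and fluorescent capillary electrophoresis; curves fitted for increases and decreases against DMSO.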

[19] = ATG_GLI_CIS: Attagene CIS-FACTORIAL HepG2 Assay for human Zinc Finger Protein GLI1 (AID 2282945); conditions: HepG2, Attagene cis-factorial reporter mRNA, GLI element; actives raise or lower the signal
In short: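 Transiently transfected HepG2 cells report endogenous transcription factor activity via cis-element-driven reporter units. After 24 h compound exposure, reporter mRNA was measured by RT-PCR with capillary electrophoresis; bidirectional fitting against DMSO baseline.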

[20] = ATG_GATA_CIS: Attagene CIS-FACTORIAL HepG2 Assay for human GATA Binding Protein (AID 2282944); conditions: HepG2 GATA cis-element reporter, Attagene multiplex mRNA; actives raise or lower the signal
In short: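 Endogenous transcription factor activity was captured through cis-promoter-driven reporters in transfected HepG2 cells. After 24 h exposure, reporter transcripts were quantified by RT-PCR with fluorescent capillary electrophoresis, and responses fitted both directions against DMSO.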

Measured: outcome

CC(C)CCCC(C)CC=O (configuration not stated)
not listed: [20]
inactive: all other assays above

CC=CC(F)(F)C(F)(F)C(F)(F)F
not listed: [17]
inactive: all other assays above

CCCCCCOC(=O)C(C)CC (configuration not stated)
not listed: [18]
inactive: all other assays above

COc1ccc([C@@H]2CC(=O)c3c(O)cc(O[C@@H]4O[C@H](CO[C@@H]5O[C@@H](C)[C@H](O)[C@@H](O)[C@H]5O)[C@@H](O)[C@H](O)[C@H]4O)cc3O2)cc1OC
inactive: all assays above
